# Only some compounds are listed: those with a hit (about 2.3% of all), similar ones and a draw of the others.
# Tau fluor cs = counter-screen for tau fibril formation inhibitors; AID 1463; tau K18 P301L Alexa594 fluorescence, heparin fibrillization; Potency, µM (series often up to 57.7 µM), without a hit: at the top dose activity change, negative = decrease; hit rate 0.93% among 280,000; active = well fitted curve in the direction sought with a large enough effect; inconclusive = small, poorly fitted or top-dose-only effect, or another doubt; inactive = no such curve, though single readings can be large; an effect the other way counts as inactive or inconclusive; note: potency is the fitted concentration of half-maximal effect; % is set by controls: 0 for no effect and ±100 for the full control effect; nearly all actives have a fitted effect of over 55% in size
#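 Human K18 P301L tau (15 uM unlabeled plus 0.24 uM Alexa 594-labeled, final) in 100 mM sodium acetate pH 7 was mixed with compound and 20 uM heparin and incubated 6 hr at 37 C.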
# USP1 inh = USP1/UAF1 (human) deubiquitinase inhibition | recombinant USP1/UAF1, Ub-Rhodamine cleavage fluorescence | Potency, µM (series often up to 57.1 µM), without a hit: at the highest dose activity change, negative = inhibition, usual class: inhibitors | hit rate 0.23% among 390,000; active = well fitted curve in the direction sought with a large enough effect; inconclusive = small, poorly fitted or top-dose-only effect, or another doubt; inactive = no such curve, though single readings can be large; an effect the other way counts as inactive or inconclusive; note: potency is the fitted concentration of half-maximal effect; % is set by controls: 0 for no effect and ±100 for the full control effect; nearly all actives have a fitted effect of over 60% in size
#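 In this screen, compounds sit with the deubiquitinase complex (1nM) for 15 min at room temperature before Ub-Rho is added at 150nM final. Fluorescence rise is then followed for 6 reads every 60 seconds.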
# Tau fibril ThT = inhibitors of human tau fibril formation, thioflavin T binding; P10636; recombinant tau K18 P301L (four-repeat tau fragment), heparin-induced fibrillization, ThT fluorescence; Potency, µM (top dose mostly 57.4 µM), inactives show at the top dose activity, negative = inhibition, most hits filed as inhibitors; hit rate 2.1% among 270,000; AID 1460; active = well fitted curve in the direction sought with a large enough effect; inconclusive = small, poorly fitted or top-dose-only effect, or another doubt; inactive = no such curve, though single readings can be large; an effect the other way counts as inactive or inconclusive; note: potency is the fitted concentration of half-maximal effect; % is set by controls: 0 for no effect and ±100 for the full control effect; nearly all actives have a fitted effect of over 55% in size
#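 Tau K18 P301L fragment (15 uM unlabeled plus 0.24 uM Alexa 594-labeled) in 100 mM sodium acetate pH 7 with compound, fibrillization induced by 20 uM heparin for 6 hr at 37 C. Thioflavin T (30 uM) added, fluorescence read after 1 hr (ex 450, em 510 nm).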
# Tau fibril FP = inhibitors of human tau fibril formation | hit rate 0.39% among 280,000 | Potency, µM (series often up to 57.7 µM), inactives show top-dose activity, negative = inhibition, hits mostly inhibitors | AID 1468 | K18 P301L tau heparin fibrillization, Alexa594 FP, 6 h; active = well fitted curve in the direction sought with a large enough effect; inconclusive = small, poorly fitted or top-dose-only effect, or another doubt; inactive = no such curve, though single readings can be large; an effect the other way counts as inactive or inconclusive; note: potency is the fitted concentration of half-maximal effect; % is set by controls: 0 for no effect and ±100 for the full control effect; nearly all actives have a fitted effect of over 55% in size
#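 Compound effects on tau fibrillization are measured by Alexa 594 fluorescence polarization (ex 555, em 632 nm). K18 P301L tau is used at 15 uM with 0.24 uM labeled tracer, and 20 uM heparin induces aggregation over 6 hr at 37 C.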
# Coupling enz = coupling enzyme interference in Giardia aldolase counter-screen | coupling enzyme system counterscreen, AmpLite Red fluorescence | activity change, negative = inhibition, % at 58.2 µM, hits read low | hit rate 0.67% among 290,000; in the data active = activity change below about -30%; note: % is set by controls: 0 for no effect and ±100 for the full control effect
#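 First, compound is pin-transferred into glyceraldehyde-3-phosphate coupling-enzyme reagent at 57.5 uM final and held 10 min at RT. Next, substrate, coupling system and AmpLite Red are added. After 20 min RT, fluorescence (525/598 nm) is read.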
# Casp1 catalase = caspase-1 inhibition with catalase present. Potency, µM (top dose mostly 57.5 µM), inactives show at the top dose activity change, negative = inhibition, actives largely listed as inhibitors. 30 tested, under 10 active. shares compounds with Coupling enz. caspase-1 Ac-WEHD-AFC fluorescence rate, catalase buffer
# Casp1 confirm = blocks human caspase-1 activity in concentration-response. shares compounds with Coupling enz. purified caspase-1, fluorogenic substrate cleavage. Potency, µM (highest dose often 57.5 µM), for inactives: at the top dose activity change, negative = inhibition, most hits filed as inhibitors. hit rate 20% among 60
# Casp7 confirm = confirmation of allosteric or competitive inhibitors of human caspase-7. shares compounds with Coupling enz. recombinant caspase-7, fluorogenic substrate cleavage. Potency, µM (doses to about 57.5 µM), for inactives: top-dose activity change, negative = inhibition, actives largely listed as inhibitors. 60 tested, under 10 active; active = well fitted inhibition curve with a large enough effect in the main read-out, with a control signal flat, not every such curve was filed as active; inconclusive = small, poorly fitted or top-dose-only effect, or a change in a side signal; inactive = no such curve, though single readings can be large or run the other way
# CASP7 redox cys = caspase-7 inhibition with cysteine present | shares compounds with Coupling enz | caspase-7 enzyme with cysteine, fluorogenic substrate, redox counterscreen | Potency, µM (titrated, usually from 57.5 µM), for the others: at the top dose activity change, negative = inhibition, most hits filed as inhibitors | 60 tested, under 10 active | AID 908
# Casp7 catalase = inhibits caspase-7 in catalase buffer, redox counter-screen | shares compounds with Coupling enz | Caspase-7 Ac-DEVD-AFC fluorescence rate, catalase buffer | Potency, µM (highest dose often 57.5 µM), inactives show at the top dose activity, negative = inhibition, most hits filed as inhibitors | 30 tested, under 10 active | AID 909
# Casp1 cysteine = inhibits caspase-1 in cysteine buffer, redox counter-screen; shares compounds with Coupling enz; recombinant caspase-1, fluorogenic substrate, cysteine buffer; 60 tested, under 10 active; Potency, µM (doses to about 57.5 µM), for the others: top-dose activity change, negative = inhibition, usual class: inhibitors
# Starred values were filed as active, the others as inactive; ? = inconclusive; . = no result given; [ ] = dose if it differs, or a comment. Unless noted, calls come from the whole dose curve; as a rule, active = well fitted inhibition curve with a large enough effect in the main read-out, with a control signal flat; inconclusive = small, poorly fitted or top-dose-only effect, or a change in a side signal; inactive = no such curve, though single readings can be large or run the other way.
SMILES,Tau fluor cs,USP1 inh,Tau fibril ThT,Tau fibril FP,Coupling enz,Casp1 catalase,Casp1 confirm,Casp7 confirm,CASP7 redox cys,Casp7 catalase,Casp1 cysteine
COc1cc(=O)[nH]c(SCc2c(F)c(F)c(F)c(F)c2F)n1,0.3%,-14.1%,1.5%,0.1%,10.8,.,-4.7%,-3.7%,-6.8%,.,5.4%
CC(=O)Nc1cc(OC(C)=O)c2nonc2c1OC(C)=O,?,3.98µM*,1.12µM*,2µM*,-76.8*,-25.1%,-63.3%,-31.9%,-12.9%,1.2%,?
O=c1c(N2CCc3ccccc3C2)csc2ccc(Br)cc12,-6.6%,-8.5%,?,2.3%,.,.,.,.,.,.,.
Cc1ccc(C2=N/C(=C\N3CCCCC3)C(=O)O2)cc1,-29.3%,-8.4%,-14.6%,6.1%,-0.7,.,.,.,.,.,.
COC(=O)CCC(=O)OC1(C)C(=O)C2=CN(c3ccc(OC)cc3)C(c3ccc(OC)cc3)=CC2=C(Br)C1=O (configuration not stated),-17.6%[11.6 µM],?,-17.3%[11.5 µM],3.6%[11.6 µM],-9.8,.,.,.,.,.,.
Cn1c2c(c(=O)n(C)c1=O)C(c1ccccc1C(F)(F)F)CC(=O)N2 (configuration not stated),-4.6%,-21.8%,-6.3%,-4.3%,.,.,.,.,.,.,.
Cc1cc(C)n(-c2nc3ccccc3nc2Nc2ccc3c(c2)OCO3)n1,?,-20.7%,-7.8%,?,-2.9,.,.,.,.,.,.
COc1cccc(Cn2cccc(NC(=O)NC3CCCCC3)c2=O)c1,-10.0%,-21.8%,-7.4%,-0.5%,-20.6,0.1%,-20.7%,-9.3%,-10.8%,4.7%,1.8%
COc1ccc(S(=O)(=O)Nc2ccc(O)c3ccccc23)cc1,?,?,?,?,-2.8,-2.3%,-3.8%,-4.2%,-0.2%,-9.0%,4.2%
COc1ccc(C2CC(=O)N3CN(c4ccccc4F)CSC3=C2C#N)cc1OC (configuration not stated),-24.4%,-11.2%,28.2µM*,?,-14.1,2.5%,-13.0%,-7.9%,-10.3%,6.7%,-2.7%
[C-]#[N+]c1cc(-c2ccncc2)c(C)[nH]c1=O,-1.6%,.,2.3%,-3.3%,.,.,.,.,.,.,.
O=C1NCCCC2c3cc(O)c4ccccc4c3OC12N1CCCCC1 (configuration not stated),?,.,12.6µM*,?,-57.1*,-24.8%,-67.0%,-31.1%,-13.7%,-3.3%,-19.4%
N#CC1=C2SCN(Cc3ccccc3)CN2C(=O)CC1c1cccs1 (configuration not stated),-27.8%,15.8µM*,28.2µM*,?,-39.8*,-4.1%,-4.7%,-1.0%,1.0%,-7.5%,-1.9%
CC1(C)C(=O)NC2=C1C(=O)C(=O)c1ccccc12,-28.2%,.,17.8µM*,?,-75.6*,.,3.98µM*,?,-17.6%,.,-2.4%
Cc1cc(C)cc(C(=O)N(C)[C@H](Cc2ccc(-c3ccccc3)cc2)C(=O)N[C@@H](Cc2c[nH]c3ccccc23)C(=O)O)c1,-16.3%,.,?,-7.6%,-0.3,.,?,15.8µM*,15.8µM*,.,?
O=C(Nc1ccc2c(c1)OCO2)[C@@H]1[C@@H]2C(=O)N(C3CCCCC3)C(=O)[C@@H]2C2c3ccccc3C=CN21 (some centres not stated),?,.,?,-13.6%,-35.1*,-3.5%,-24.5%,-16.3%,-16.1%,6.5%,-3.2%
COc1cc2c(cc1OC)CN(C(=O)CSc1nc3[nH]ncc3c(=O)n1-c1ccccc1)CC2,-0.9%,-2.9%,-16.9%,-1.0%,-2.9,1.2%,-5.9%,?,?,-24.6%,5.8%
Cc1[nH]c2ccccc2c1SCC(=O)N1CCCCC1,?,-11.4%,?,-2.7%,6.9,.,.,.,.,.,.
CCCn1c(=O)c2sccc2n2c(CCCC(=O)N3CCN(c4cccc(C)c4C)CC3)nnc12,-1.4%,-20.7%,-5.8%,14.0%,.,.,.,.,.,.,.
O=C(CSc1n[nH]c(-c2ccccc2)n1)NCCc1ccccc1,-7.7%,-8.7%,-10.9%,-2.5%,.,.,.,.,.,.,.
COc1ccc(CSc2nc(C)cc(=O)[nH]2)cc1Br,-6.3%,-5.4%,?,-2.1%,13.3,.,.,.,.,.,.
Cc1cc(F)ccc1NC(=O)CCS(=O)(=O)c1cc2c(cc1C)NC(=O)CO2,-9.8%,-14.1%,-8.1%,-3.9%,.,.,.,.,.,.,.

# Screening results: PubChem BioAssay, National Center for Advancing Translational Sciences (NCATS)
